Growth data for nine molecules are collected here from PubChem BioAssay (NCI).

Among the test systems are RPMI-8226 leukemia; OVCAR-8 ovarian; OVCAR-5 ovarian; OVCAR-4 ovarian; SK-OV-3 ovarian; IGROV1 ovarian; OVCAR-3 ovarian; HS 578T breast; NCI/ADR-RES ovarian; T-47D breast; BT-549 breast; MDA-MB-435 melanoma; SW-620 colon; MCF7 breast; HCT-116 colon; HCC-2998 colon; KM12 colon.
Assay in all cases: NCI-60 one-dose screen, 48 h (100 = growth as untreated, 0 = no growth, -100 = all killed)
Common to all, as to settings: 10 µM

Structures are written as SMILES. About 83,000 compounds went through this panel and 20% of them were active in at least one assay; those are over-represented in the sample as a whole.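 In brief: 96-well plates, 48 h treatment, single concentration, percent growth endpoint.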 Values without a mark were called inactive. Calls of active or inactive are those of the source. Rule for the calls: active = growth percent below 10; inactive = the rest.

As to `Cc1cc(N(CCCNc2ccnc3cc(Cl)ccc23)Cc2cccs2)nc(Cl)n1`, the growth was -6.73% (active) in the assay on RPMI-8226 leukemia; 44.7% with OVCAR-8 ovarian; 69.1% in the assay on OVCAR-5 ovarian; 31.8% with OVCAR-4 ovarian; 42.4% in the assay with SK-OV-3 ovarian; 50.8% in the assay on IGROV1 ovarian. The growth is 55.7% with OVCAR-3 ovarian; 65.4% with HS 578T breast; 36.4% in the assay with NCI/ADR-RES ovarian; 22.1% in the assay with T-47D breast; 33.7% with BT-549 breast; 48.9% in the assay on MDA-MB-435 melanoma. Further, the growth was 32.9% in the assay on SW-620 colon; 40.8% with MCF7 breast; 21.4% in the assay with HCT-116 colon; 36.8% in the assay on HCC-2998 colon; 39.1% with KM12 colon.
For `COc1cc(Nc2ccnc(NCCCNc3ccnc4cc(Cl)ccc34)n2)cc(OC)c1`, the growth with RPMI-8226 leukemia was -45.3% (active); in the assay with OVCAR-8 ovarian, 3.57% (active); with OVCAR-5 ovarian, 44.7%; in the assay on OVCAR-4 ovarian, 2.29% (active); with SK-OV-3 ovarian, 14.7%; in the assay on IGROV1 ovarian it was 27.2%. The growth is -58.3% (active) in the assay with OVCAR-3 ovarian; -53.1% (active) in the assay on HS 578T breast; 50.7% with NCI/ADR-RES ovarian; -63.1% (active) in the assay on T-47D breast; 19.7% in the assay on BT-549 breast; -81.9% (active) in the assay with MDA-MB-435 melanoma. Besides, the growth in the assay on SW-620 colon is -43.3% (active); in the assay with MCF7 breast it was 3.36% (active); with HCT-116 colon, -53.6% (active); in the assay with HCC-2998 colon, -65% (active); with KM12 colon, 47.1%.
As to `Nc1cc2c(cc1Cl)-c1ccc([N+](=O)[O-])cc1/C2=N\O`, the growth in the assay with RPMI-8226 leukemia was 44.7%; in the assay with OVCAR-8 ovarian it was 99.5%; in the assay on OVCAR-5 ovarian, 145%; with OVCAR-4 ovarian, 88.9%; in the assay with SK-OV-3 ovarian, 97%; in the assay on IGROV1 ovarian, 57.1%. For the same molecule, the growth with OVCAR-3 ovarian was 86.6%; in the assay on HS 578T breast it was 106%; in the assay with NCI/ADR-RES ovarian, 95.1%; in the assay with T-47D breast, 101%; in the assay with BT-549 breast, 89%; in the assay with MDA-MB-435 melanoma, 51.3%. Also, the growth in the assay with SW-620 colon is 38.6%; in the assay with MCF7 breast it was 79.2%; in the assay with HCT-116 colon, 43.2%; in the assay with HCC-2998 colon, 97.3%; in the assay with KM12 colon it was 65%.
Turning to `Cc1ccc(C)c(C(O)(c2cc(C)ccc2C)C2(O)CCCCC2)c1`, the growth in the assay with RPMI-8226 leukemia is 89.7%; in the assay on OVCAR-8 ovarian it was 97.5%; in the assay with OVCAR-5 ovarian, 97.9%; with OVCAR-4 ovarian, 93%; in the assay on SK-OV-3 ovarian it was 90.9%; in the assay on IGROV1 ovarian it was 104%. Besides, the growth was 93.6% in the assay with OVCAR-3 ovarian; 94.1% in the assay with HS 578T breast; 94.8% in the assay with NCI/ADR-RES ovarian; 72.5% in the assay with T-47D breast; 100% in the assay on BT-549 breast; 105% in the assay on MDA-MB-435 melanoma. The growth in the assay on SW-620 colon was 96.8%; with MCF7 breast, 97.6%; in the assay with HCT-116 colon, 90.5%; with HCC-2998 colon it was 108%; with KM12 colon, 95.4%.
`O=C(Nc1ccncc1)C(=O)c1cn(S(=O)(=O)c2cccc(Cl)c2)c2ccccc12`: the growth is 47.2% in the assay on RPMI-8226 leukemia; 76.2% with OVCAR-8 ovarian; 107% with OVCAR-5 ovarian; 74.8% in the assay with OVCAR-4 ovarian; 96.6% in the assay with SK-OV-3 ovarian; 52.7% with IGROV1 ovarian. In addition, the growth was 45.7% in the assay with OVCAR-3 ovarian; 86.8% with HS 578T breast; 43.6% in the assay on NCI/ADR-RES ovarian; 70% with T-47D breast; 49% in the assay on BT-549 breast; 1.36% (active) with MDA-MB-435 melanoma. Moreover, the growth in the assay on SW-620 colon is 47%; in the assay on MCF7 breast, 29.3%; in the assay on HCT-116 colon it was 24%; with KM12 colon, 51.5%.
`COc1ccc(-c2nn(-c3cccc(NC(=O)c4ccc5c(c4)OCCO5)c3)cc2-c2ccncc2)cc1Cl`: the growth is -11.4% (active) in the assay with RPMI-8226 leukemia; 29.6% with OVCAR-8 ovarian; 42.7% in the assay on OVCAR-5 ovarian; 49% in the assay with OVCAR-4 ovarian; 25.9% in the assay on SK-OV-3 ovarian; 41.5% in the assay with IGROV1 ovarian. In addition, the growth was 4.99% (active) in the assay on OVCAR-3 ovarian; 1.38% (active) with HS 578T breast; 10.2% in the assay on NCI/ADR-RES ovarian; 19.5% in the assay with T-47D breast; 34.2% in the assay on BT-549 breast; -61.8% (active) in the assay with MDA-MB-435 melanoma. Further, the growth was 18.3% in the assay on SW-620 colon; 2.05% (active) with MCF7 breast; 15.3% in the assay with HCT-116 colon; 46.5% with HCC-2998 colon; 9.37% (active) in the assay with KM12 colon.
`COc1ccc(-c2nc3ncccn3c2-c2nnc(-c3ccc(F)cc3)o2)cc1`: the growth in the assay with RPMI-8226 leukemia is 95.9%; with OVCAR-8 ovarian, 92.4%; with OVCAR-5 ovarian, 98.1%; in the assay on OVCAR-4 ovarian, 96.6%; in the assay on SK-OV-3 ovarian, 107%; in the assay with IGROV1 ovarian it was 110%. In addition, the growth was 103% in the assay with OVCAR-3 ovarian; 96% in the assay with HS 578T breast; 93.7% in the assay with NCI/ADR-RES ovarian; 98.2% in the assay with T-47D breast; 99.7% in the assay with BT-549 breast; 107% in the assay with MDA-MB-435 melanoma. In addition, the growth in the assay with SW-620 colon is 105%; in the assay with MCF7 breast, 92.7%; in the assay on HCT-116 colon, 99.3%; in the assay on HCC-2998 colon, 104%; with KM12 colon, 104%.
In the case of `O=C1OCC2=C1C(c1ccc(Cl)c(Cl)c1)c1cc3c(cc1N2CCO)OCCO3` (stereo unspecified), the growth in the assay with RPMI-8226 leukemia is 18.7%; with OVCAR-8 ovarian, 27.7%; in the assay with OVCAR-5 ovarian it was 34.3%; with OVCAR-4 ovarian it was 55.7%; in the assay with SK-OV-3 ovarian it was 29.5%; with IGROV1 ovarian it was 34.6%. For the same molecule, the growth was -53.7% (active) with OVCAR-3 ovarian; -13.3% (active) in the assay on HS 578T breast; 3.69% (active) in the assay with NCI/ADR-RES ovarian; 62.2% in the assay with T-47D breast; 60.4% in the assay on BT-549 breast; -52.6% (active) in the assay with MDA-MB-435 melanoma. Besides, the growth in the assay with SW-620 colon is 19%; in the assay with MCF7 breast it was 20.4%; in the assay on HCT-116 colon, 19.8%; with KM12 colon it was 4.49% (active).
For `COc1ccc(-c2nn(-c3cccc(NC(=O)c4cc(C(F)(F)F)cc(C(F)(F)F)c4)c3)cc2-c2ccncc2)cc1Cl`, the growth in the assay on RPMI-8226 leukemia was 47.7%; in the assay with OVCAR-8 ovarian, 66.4%; with OVCAR-5 ovarian, 87.4%; in the assay on OVCAR-4 ovarian, 76.4%; in the assay with SK-OV-3 ovarian it was 75.2%; in the assay with IGROV1 ovarian it was 77.2%. In addition, the growth was 54.1% in the assay with OVCAR-3 ovarian; 71.5% with HS 578T breast; 59.9% with NCI/ADR-RES ovarian; 51.5% in the assay on T-47D breast; 87.3% in the assay with BT-549 breast; 6.11% (active) in the assay with MDA-MB-435 melanoma. Moreover, the growth in the assay on SW-620 colon is 79.2%; in the assay on MCF7 breast, 54.2%; in the assay on HCT-116 colon, 57.6%; in the assay on HCC-2998 colon, 71.1%; with KM12 colon, 48.8%.
